Test results taken from PubChem BioAssay AID504534 (National Center for Advancing Translational Sciences (NCATS), 2011).
Inconclusive results are not listed. Where a call stands in place of a potency, no number is given. Calls of active or inactive are those of the source. Calls come from the whole dose curve; as a rule, active = well fitted curve in the direction sought with a large enough effect; inconclusive = small, poorly fitted or top-dose-only effect, or another doubt; inactive = no such curve, though single readings can be large or run the other way.

experiment: Secondary Assay for Inhibitors of Human Cdc-like kinase 4 (Clk4): HEK-293 Cell Viability Assay; settings: HEK-293 viability, ATP luminescence (CellTiter-Glo), 24/48 h; series mostly up to 46.1 µM;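 note: cytotoxic hits lower the ATP light signal so activity reflects loss of viability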
In short: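 Cytotoxicity was measured as ATP luminescence (CellTiter-Glo) after 24 or 48 h compound exposure at 37 degrees C. HEK-293 cells in MEM with 10% FBS had been seeded 4 h earlier.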

Compound	Potency
Cc1cc(CNc2ncnc3ccc(-c4ccc5c(c4)OCO5)cc23)c(C)o1	inactive
Cc1cccc(CNc2ncnc3ccc(-c4cccc(Cl)c4)cc23)c1	inactive
CN(Cc1ncc[nH]1)c1ncnc2ccc(-c3ccc4c(c3)OCO4)cc12	inactive
CN(CC1CCCCO1)c1ncnc2ccc(-c3ccc4c(c3)OCO4)cc12 (stereo unspecified)	inactive
CCN(Cc1cccs1)c1ncnc2ccc(-c3ccc4c(c3)OCO4)cc12	inactive
Cc1ccc(CN(C)c2ncnc3ccc(-c4ccc(CO)n4C)cc23)o1	inactive
c1cncc(-c2ccc3ncnc(NCc4ccc5c(c4)OCO5)c3c2)c1	inactive
OCc1ccc(-c2ccc3ncnc(NCCc4cnc[nH]4)c3c2)o1	inactive
Cc1csc(CNc2ncnc3ccc(-c4cccc(Cl)c4)cc23)c1	inactive
Cc1nc(CSc2ncnc3ccc(-c4ccc5c(c4)OCO5)cc23)cs1	inactive
CCOC(=O)c1ccoc1-c1ccc2ncnc(NCc3ccc(C)o3)c2c1	inactive
CS(=O)(=O)CCNCc1ccc(-c2ccc3ncnc(Nc4ccc(OCc5cccc(F)c5)c(Cl)c4)c3c2)o1	inactive
c1csc(CNc2ncnc3ccc(-c4ccc5c(c4)OCCO5)cc23)c1	inactive
O=C(O)c1ccc(-c2ccc3ncnc(NCC4CCCO4)c3c2)o1 (stereo unspecified)	inactive
c1nc(NCCc2cnc[nH]2)c2cc(-c3ccoc3)ccc2n1	inactive
Cn1ccc2cc(-c3ccc4ncnc(NCc5cccnc5)c4c3)ccc21	inactive
Cc1csc(CNc2ncnc3ccc(-c4ccc5c(ccn5C)c4)cc23)c1	inactive
c1csc(CNc2ncnc3ccc(-c4ccc5c(c4)OCO5)cc23)n1	inactive
Cc1nc(CNc2ncnc3ccc(-c4ccoc4C)cc23)cs1	inactive
Fc1c(-c2ccc3ncnc(NCc4cccs4)c3c2)ccc2c1OCO2	inactive
Fc1cccc(CNc2ncnc3ccc(-c4ccc5c(c4)OCO5)cc23)c1	inactive
Cc1cccc(CNc2ncnc3ccc(-c4ccc5c(ccn5C)c4)cc23)c1	inactive
c1cncc(CNc2ncnc3ccc(-c4ccc5c(c4)OCO5)cc23)c1	inactive
Cc1ccsc1CN(C)c1ncnc2ccc(-c3ccc(COC(=O)N(C)C)o3)cc12	inactive
C#Cc1cccc(Nc2ncnc3cc(OCCOC)c(OCCOC)cc23)c1	inactive
c1csc(CCNc2ncnc3ccc(-c4ccc5c(c4)OCO5)cc23)c1	inactive
